High-throughput results deposited in PubChem by National Center for Advancing Translational Sciences (NCATS).
PI5P4K alpha inh = inhibitors of human PI5P4K alpha; P48426; 330,000 tested, 1.2% active; PI5P4Kalpha enzyme, ADP-Glo luminescence, 60 min; hits give low values; AID 652105; max response, %; active means max response of -50% or lower; inconclusive means between -30% and -50%; inactive means -30% or higher; further: value at the top dose of about 77 µM; on the % scale 0 is the no-effect control and ±100 the full control effect
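Compounds were pin-transferred onto PI5P4Kalpha and substrate in HEPES pH 7.4 buffer with EGTA, CHAPS and 5% DMSO. ATP (5 microM final) started the reaction, which ran 60 minutes at room temperature before ADP-Glo detection.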
PLK1 PBD block = PLK1 (human) polo-box domain binding inhibition | P53350 | Plk1 PBD binding of FITC phosphopeptide, fluorescence polarization | Potency, µM, for the others: max response, negative = inhibition, actives largely listed as inhibitors | 360,000 tested, 2.8% active; further: potency means the concentration at half of the fitted maximal effect; series mostly up to about 57 µM; on the % scale 0 is the no-effect control and ±100 the full control effect; nearly all actives have a fitted effect of over 65% in size
VDR inh = vitamin D3 receptor (human) inhibition. P11473. VDR-SRC2-3 peptide fluorescence polarization, 2 h. Potency, µM, for inactives: max response, negative = inhibition, most hits filed as inhibitors. 400,000 tested, 0.93% active; further: potency means the concentration at half of the fitted maximal effect; on the % scale 0 is the no-effect control and ±100 the full control effect
Target sequence (P11473 whole entry, looked up): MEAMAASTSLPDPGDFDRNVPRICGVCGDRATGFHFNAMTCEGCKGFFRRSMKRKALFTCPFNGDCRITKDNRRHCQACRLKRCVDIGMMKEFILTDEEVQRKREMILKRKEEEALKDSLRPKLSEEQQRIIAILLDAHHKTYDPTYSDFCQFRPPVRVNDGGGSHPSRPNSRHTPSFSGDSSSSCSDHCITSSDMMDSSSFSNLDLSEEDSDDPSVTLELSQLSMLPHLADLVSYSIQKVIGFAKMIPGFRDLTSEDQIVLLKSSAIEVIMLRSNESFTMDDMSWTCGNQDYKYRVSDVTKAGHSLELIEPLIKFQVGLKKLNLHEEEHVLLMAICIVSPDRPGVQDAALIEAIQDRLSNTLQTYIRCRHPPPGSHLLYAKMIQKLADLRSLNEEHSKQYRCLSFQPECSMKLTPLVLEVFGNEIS
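Fluorescence polarization assay measuring small-molecule disruption of VDR binding to the coregulator peptide SRC2-3. Compounds were pin-transferred (23 nl) into the reagent mix and incubated 2 h at room temperature before reading.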
KAT2A inh = blocks human GCN5L2 histone acetyltransferase | GCN5L2 HAT assay, ThioGlo1 CoA-SH fluorescence | Potency, µM (doses to about 58.9 µM), inactives show at the highest dose activity change, negative = inhibition, usual class: inhibitors | 390,000 tested, 0.21% active; further: potency means the concentration at half of the fitted maximal effect; on the % scale 0 is the no-effect control and ±100 the full control effect
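GCN5L2 (20 nM) in 50mM HEPES pH 7.5, 0.1mM EDTA, 0.01% Tween-20 preincubated 15 min with compounds at room temperature. Reaction started with H3(1-25) 75uM, acetyl-CoA 70uM, ThioGlo1 50uM; CoA-thiol fluorescence (Ex340/Em540) read at 0 and 20 min.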
Rango-impB inh = Rango-importin beta binding inhibition | Q14974 | Rango CFP/YFP FRET sensor + importin beta, 45 min | Potency, µM (titrated, usually from 92.2 µM), for the others: at the highest dose inhibition of complex formation | 340,000 tested, 0.031% active | AID 540263; calls by dose curve;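 further: potency means the concentration at half of the fitted maximal effect; 0% = DMSO wells and 100% = buffer wells lacking importin beta; nearly all actives have a fitted effect of over 15% in size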
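FRET biosensor Rango (snurportin 1 IBB between N-terminal EYFP and C-terminal Cerulean), 50 nM in PBS/1 mM DTT/0.02% Tween-20/0.1% BSA, preincubated 5 min RT with compound; 0.125 microM importin beta added, 45 min RT, CFP/YFP FRET ratio read.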
Rango dissoc inh = prevents RanGTP from dissociating the Rango-importin beta complex; O95149+P62826; Biochemical FRET Rango-importin beta, RanGTP-induced dissociation; Potency, µM (top dose mostly 46.1 µM), inactives show at the highest dose activity change, negative = inhibition; 340,000 tested, 0.071% active; AID 540253; calls by dose curve; further: potency means the concentration at half of the fitted maximal effect; % of control where 0% means no effect; nearly all actives have a fitted effect of over 45% in size
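Rango (0.1 uM)–importin beta (0.25 uM) complex; RanGTP-RCC1 trigger; 45 min RT; CFP/YFP FRET read.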
* marks the source's active call; other numbers are inactive results; ! = not confirmed by another sample. Compounds with a hit are over-represented: about 3.6% of the library has one in this group of screens. Unless noted, the call rests on the fitted dose curve; in most records, active means well fitted curve in the direction sought with a large enough effect; inconclusive means small, poorly fitted or top-dose-only effect, or another doubt; inactive means no such curve, though single readings can be large; an effect the other way counts as inactive or inconclusive.

Screening CC1Cc2ccccc2N1C(=O)c1ccc2nccnc2c1 (stereo unspecified) returned PI5P4K alpha inh -6, PLK1 PBD block 2%, VDR inh -6%, KAT2A inh -2%, Rango-impB inh 3% and Rango dissoc inh -3%.
Cc1cccc(N2CCN(C(=O)NCc3ccc(F)cc3)CC2)c1C was read as PI5P4K alpha inh -10, PLK1 PBD block 30µM*, VDR inh inconclusive, KAT2A inh -26%, Rango-impB inh 0% and Rango dissoc inh -2%.
Screening O=C(Nc1ccc2c(c1)OC1(CCCC1)O2)C1CC1 returned PLK1 PBD block 27µM*, VDR inh -11%, KAT2A inh -1%, Rango-impB inh -2% and Rango dissoc inh 5%.
Cc1ccccc1NC(=O)NC1(C(=O)N2CCOCC2)CCCCC1 was read as PI5P4K alpha inh -1, PLK1 PBD block 4%, VDR inh 0%, KAT2A inh -2%, Rango-impB inh -4% and Rango dissoc inh 10%.
For Cc1cc(C=C(C#N)C#N)c(C)n1-c1ccccc1 the results were PI5P4K alpha inh -7, PLK1 PBD block 1%, VDR inh -1%, KAT2A inh -8%, Rango-impB inh 0% and Rango dissoc inh 6%.
Screening CCn1c(=O)cc(OCC(=O)O)c2ccccc21 returned PI5P4K alpha inh inconclusive, PLK1 PBD block -4%, VDR inh -7%, KAT2A inh 2%, Rango-impB inh 0% and Rango dissoc inh 2%.
Screening COc1cc(Nc2nc3ccccc3c3nnc(C)n23)cc(OC)c1 returned VDR inh 1% and KAT2A inh -9%.
For CC[C@@H](C)[C@H](NC(=O)OC(C)(C)C)c1nnc(S(=O)(=O)Cc2cc(C)ccc2C)o1 the results were PI5P4K alpha inh -2, PLK1 PBD block 6µM*, VDR inh 11µM*, KAT2A inh -7%, Rango-impB inh -3% and Rango dissoc inh -5%.
For NC(=O)COC(=O)c1ccc(Cl)c(S(=O)(=O)N(Cc2ccccc2)c2ccc(Cl)cc2)c1 the results were PI5P4K alpha inh 11, PLK1 PBD block -4%, VDR inh -20%, KAT2A inh -16%, Rango-impB inh -3% and Rango dissoc inh 0%.
Screening CCCCC(=O)Nc1ccc(C2C(=O)c3ccccc3C2=O)cc1 returned PI5P4K alpha inh 0, PLK1 PBD block 2%, VDR inh 20%, Rango-impB inh -3% and Rango dissoc inh 1%.
For Cc1cc2c(cc1S(=O)(=O)N(CCO)Cc1ccccc1)OCC(=O)N2 the results were VDR inh 6% and KAT2A inh -1%.
Screening CCc1ccccc1NC(=O)c1sc(-n2nc(C)c(Cc3ccccc3)c2C)nc1C returned VDR inh 14% and KAT2A inh -1%.
For O=[N+]([O-])c1cc(C(F)(F)F)ccc1NCC1CCCO1 (stereo unspecified) the results were PI5P4K alpha inh -25, PLK1 PBD block 6µM*, VDR inh 79µM*, KAT2A inh 3%, Rango-impB inh 3% and Rango dissoc inh 8%.
Screening COc1ccccc1N1CCN(c2ncnc3c2cnn3-c2cc(Cl)ccc2C)CC1 returned VDR inh 7% and KAT2A inh 0%.
`CSc1nc(O)c(C(c2ccc(O)cc2)c2c(O)nc(SC)[nH]c2=O)c(=O)[nH]1` gave PI5P4K alpha inh inconclusive, PLK1 PBD block inconclusive, VDR inh inconclusive, KAT2A inh -6%, Rango-impB inh -2% and Rango dissoc inh 27%.
O=S(=O)(Nc1ccc(Cc2ccncc2)cc1)c1ccc(Cl)cc1 was read as PI5P4K alpha inh -2, PLK1 PBD block -2%, VDR inh -2%, KAT2A inh -3%, Rango-impB inh inconclusive and Rango dissoc inh 8%.
For COc1ccc(-c2cnc3c(c2)CCC3(C#N)C#N)cc1 the results were PI5P4K alpha inh 1, PLK1 PBD block -1%, VDR inh 79µM*, KAT2A inh 0%, Rango-impB inh -2% and Rango dissoc inh -10%.
Screening COCCN1CSC(=S)N(Cc2ccco2)C1 returned PLK1 PBD block 17µM*, VDR inh 89µM*, KAT2A inh -2%, Rango-impB inh -4% and Rango dissoc inh -17%.
COCCNC(=S)Nc1ccc(N2CCOCC2)c(S(=O)(=O)Nc2ccc(Cl)cc2)c1 was read as PI5P4K alpha inh inconclusive and PLK1 PBD block 2.4µM*.
For COC(=O)[C@H](C)NC(=O)NCCC1=CCCCC1 the results were PI5P4K alpha inh -11, PLK1 PBD block 30µM*, VDR inh -25%, KAT2A inh -10%, Rango-impB inh -1% and Rango dissoc inh -3%.
Screening O=C(NNc1ccccc1)Nc1cc(Cl)ccc1Cl returned PI5P4K alpha inh 0, PLK1 PBD block -8%, VDR inh 40µM*, Rango-impB inh 0% and Rango dissoc inh -12%.
Cc1cc(-c2ccc(C)c(S(=O)(=O)N(C)c3ccc(C)c(C)c3)c2)on1 was read as VDR inh 5% and KAT2A inh -10%.
Screening N#CC(C#N)=C(N)/C(C#N)=C/c1ccc2[nH]ccc2c1 returned VDR inh 50µM*! and KAT2A inh -22%.
c1csc(CNc2nc(-c3ccoc3)nc3ccccc23)c1 was read as VDR inh 22µM* and KAT2A inh -18%.
`OCC1OC([S-])[C@H](O)C(O)C1O.[Au+]` (stereo partly specified) gave VDR inh inconclusive and KAT2A inh 11µM*.
Screening COC(=O)c1ccccc1NC(=O)c1ccccc1N(C)S(=O)(=O)c1ccccc1 returned PI5P4K alpha inh 3, PLK1 PBD block -19%, VDR inh -21%, KAT2A inh -17%, Rango-impB inh 0% and Rango dissoc inh 0%.
For COc1ccc(CNc2nc(-c3ccc(N(C)C)cc3)nc3ccccc23)c(OC)c1 the results were VDR inh 35µM* and KAT2A inh -28%.
CCc1cc(C(=O)N2CCc3c([nH]c4ccccc34)C2c2ccc(OC)cc2F)no1 (stereo unspecified) was read as PI5P4K alpha inh -9, PLK1 PBD block 24µM*, VDR inh -16%, KAT2A inh -3%, Rango-impB inh -4% and Rango dissoc inh 2%.
For COc1ccc(NC(c2ccc(F)cc2)c2nnc(-c3ccccc3Cl)o2)cc1Cl (stereo unspecified) the results were VDR inh -18% and KAT2A inh -5%.
Screening CC(=O)C1=C(O)C(=O)N(Cc2cccnc2)C1c1ccc(O)cc1 (stereo unspecified) returned PI5P4K alpha inh 1, PLK1 PBD block 27µM*, VDR inh -1%, KAT2A inh 3%, Rango-impB inh 4% and Rango dissoc inh 14%.
